GLP1R cytotox: cytotoxic in the GLP-1 receptor inverse agonist counter-screen. Potency, µM (series often up to 38.3 µM), actives largely listed as inhibitors. HEK293 cAMP-luciferase reporter cells, luminescence, 24 h. AID 624418. 0.13% of 410,000 active;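 note: loss of luciferase light is scored as toxicity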
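Step one: seed cells (200 cells/uL, DMEM with 10% Nu serum, 1% pen-strep). Step two: 12-hour incubation at 37 deg C. Step three: pin 23 nL compound, incubate 24 hr. Step four: add luciferase reagent, read luminescence 12 min later.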
GCN5L2 inh: GCN5L2 (KAT2A) acetyltransferase inhibition | GCN5L2 HAT assay, ThioGlo1 CoA-SH fluorescence | Potency, µM (highest dose often 58.9 µM), most hits filed as inhibitors | 0.21% of 390,000 active | AID 504327
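Preincubate 20nM GCN5L2 with compound 15 min, RT → add 50uM ThioGlo1 + 75uM H3(1-25) + 70uM acetyl-CoA → read fluorescence 0 and 20 min. Primary qHTS; fluorescent artifacts likely.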
PTHR1 ag: activates the human parathyroid hormone receptor PTHR1 | Potency, µM (series often up to 115 µM), actives largely listed as activators | AID 743266 | Q03431 | 0.075% of 410,000 active | HEK293 GP2 PTHR1 cells, GloSensor cAMP luminescence, 1 h; note: nearly all actives have a fitted effect of over 55% in size
Target sequence (Q03431 whole entry, looked up): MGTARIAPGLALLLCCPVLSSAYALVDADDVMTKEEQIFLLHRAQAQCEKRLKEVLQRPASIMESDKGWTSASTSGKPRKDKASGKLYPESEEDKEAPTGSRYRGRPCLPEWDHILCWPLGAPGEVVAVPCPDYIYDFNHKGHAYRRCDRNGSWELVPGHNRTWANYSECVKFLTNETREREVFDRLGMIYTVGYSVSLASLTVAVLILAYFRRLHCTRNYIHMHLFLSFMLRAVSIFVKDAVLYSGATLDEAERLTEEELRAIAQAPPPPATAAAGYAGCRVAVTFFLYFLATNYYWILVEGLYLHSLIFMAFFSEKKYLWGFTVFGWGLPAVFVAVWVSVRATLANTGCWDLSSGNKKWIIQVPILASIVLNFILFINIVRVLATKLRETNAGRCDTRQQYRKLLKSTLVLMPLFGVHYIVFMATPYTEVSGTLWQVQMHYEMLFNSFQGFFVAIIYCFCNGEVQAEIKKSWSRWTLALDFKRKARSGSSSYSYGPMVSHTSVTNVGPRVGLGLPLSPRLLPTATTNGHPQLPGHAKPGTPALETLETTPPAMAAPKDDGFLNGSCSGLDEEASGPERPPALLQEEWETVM
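HEK-293-derived GP2 cells expressing PTHR1 and a GloSensor cAMP reporter, 3,000/well, plated overnight, given luciferin plus IBMX (each 0.5 mM as added) for 1 h at 37 °C, then compound for 1 h at 37 °C. Luminescence was read after 15 min at room temperature.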
GLP1R inv ag: inverse agonists of human GLP-1 receptor; 1.6% of 410,000 active; Potency, µM (titrated, usually from 38.3 µM), actives largely listed as inhibitors; HEK293 GLP-1R CRE-luciferase, luminescence, 24 h; GLP-1R form is constitutively active; P43220; note: nearly all actives have a fitted effect of over 55% in size
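HEK293 cells stably co-expressing a cAMP-responsive luciferase reporter and constitutively active GLP-1R were seeded, incubated 12 h, then exposed to compounds for 24 h at 37 C. Luminescence was read 12 min after detection reagent; inverse agonists lower signal.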
RGS4 inh: human RGS4 inhibition; Transcreener GDP fluorescence polarization, RGS4-accelerated GTP hydrolysis; AID 504845; 0.039% of 390,000 active; P49798; Potency, µM (series often up to 114 µM), most hits filed as inhibitors; note: nearly all actives have a fitted effect of over 75% in size
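MLSMR compounds (23 nl, pin-transferred) preincubated 10 min at room temperature with a 500nM (2x) first reagent, then RGS4 at 900nM (2x) plus Transcreener GDP mix added; fluorescence polarization (620/688 nm) read before and after 90 min at 30 °C.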
GLP1R ag: activates the human GLP-1 receptor | HEK293 GLP-1R CRE-luciferase, luminescence, 4-6 h; cells express a hypersensitive GLP-1R form | Potency, µM (titrated, usually from 45.6 µM), actives largely listed as activators | 0.007% of 380,000 active | AID 624172
Hits are given with their value; - = inactive; ? = inconclusive; . = not tested or not shown. The list is not random: actives were taken first. Their share in the collection is about 1.8%. Calls come from the whole dose curve; as a rule, active = well fitted curve in the direction sought with a large enough effect; inconclusive = small, poorly fitted or top-dose-only effect, or another doubt; inactive = no such curve, though single readings can be large; an effect the other way counts as inactive or inconclusive.

SMILES	GLP1R cytotox	GCN5L2 inh	PTHR1 ag	GLP1R inv ag	RGS4 inh	GLP1R ag
Cc1cccc(-c2nc(NCCCN3CCOCC3)c3ccccc3n2)c1	?	-	-	8.91µM	-	-
CCOC(=O)c1ccc(N2C(=O)c3[nH]nc(-c4ccc(C)cc4)c3C2c2ccc(O)c(OCC)c2)cc1 (stereo not given)	-	-	-	?	-	-
CCOC(=O)c1[nH]c2c(c1Cc1ccccc1C)C(=O)CC(c1ccccc1)C2 (stereo not given)	-	-	-	?	-	.
COc1cc(OC)cc(-c2c(-c3cccs3)c3cc(Br)ccc3n2C)c1	-	-	-	?	-	-
CCCCN=Cc1c(C)[nH]n(-c2ccccc2)c1=S	-	?	-	?	-	-
COc1ccc(Cl)cc1NC(=O)CN1CCc2ccccc21	-	-	-	10µM	-	-
CC(NCC(=O)NC(=O)NC1CCCC1)c1ccc(Cl)cc1Cl (stereo not given)	-	-	-	10µM	-	-
O=C(NC1CCCC1)C(c1ccccc1)N(Cc1ccc2c(c1)OCO2)C(=O)Cc1cccs1 (stereo not given)	-	-	-	10µM	-	-
CC(=C\C(=O)O)/C(=C/c1ccccc1)C(=O)O	-	-	-	-	-	-
NC(=O)C1=C[C@H](c2csc3ccccc23)C[C@H](OCCCCO)O1	-	-	-	-	-	-
NC(=S)NN=C1CCCCCCCCCC1	?	.	-	?	?	-
CC(Sc1nncn1C)C(=O)Nc1ccc2ccccc2c1 (stereo not given)	-	-	-	-	-	-
CCCc1ccc(S(=O)(=O)N2CCN(C(C)C(=O)NCc3ccc(OC)cc3)CC2)cc1 (stereo not given)	-	-	-	10µM	-	-
CCOC(=O)c1c(C)[nH]c(C)c1S(=O)(=O)N1CCN(c2cccc(C(F)(F)F)c2)CC1	?	-	-	5.6µM	-	.
Cc1cc(NS(=O)(=O)c2ccc(NC(=O)CSc3nc4sc(C)c(C)c4c(=O)[nH]3)cc2)no1	-	14µM	-	-	-	-
O=C(c1ccc(S(=O)(=O)Nc2cccc(C(F)(F)F)c2)cc1)N1CCN(c2ccccc2O)CC1	-	-	-	10µM	-	-
COc1ccc(N/N=C(\C#N)C(=N)N2CCCCC2)cc1	?	-	-	?	-	-
COc1ccc(/C=C2\CN(Cc3ccccc3)C/C(=C\c3ccc(OC)c(O)c3)C2=O)cc1O	?	-	-	8.9µM	-	-
CCCCCCN(C(=O)CCCN1C(=O)NC(c2ccc(-c3ccccc3)cc2)C(C(=O)OCc2ccccc2)=C1C)C(C)C(=O)NCCCC (stereo not given)	-	-	-	11.2µM	-	-
CCN(CC)C(=O)c1sc2c(c1C)c(=O)n(Cc1ccccc1)c(=O)n2Cc1ccccc1C	-	-	-	11µM	-	.
CC(Oc1ccccc1)C(=O)N1CCN(S(=O)(=O)c2ccc(OC(F)(F)F)cc2)CC1 (stereo not given)	-	.	-	-	.	-
O=C(Nc1ccccc1)Nc1cnccn1	-	-	-	-	-	-
COc1ccccc1N1CCN(S(=O)(=O)c2cc(-c3cc(C)no3)ccc2C(C)C)CC1	-	-	-	1µM	-	-
NS(=O)(=O)c1ccc(N2CCN(C(=O)c3ccco3)CC2)nc1	-	-	-	-	-	-
CCOC(=O)N1CCN(C(=O)c2ccc3c(=O)n4c(nc3c2)CCCCC4)CC1	-	-	-	-	-	-
SMILES	GLP1R cytotox	GCN5L2 inh	PTHR1 ag	GLP1R inv ag	RGS4 inh	GLP1R ag
O=C(CSc1ccc(Cl)cc1)N1CCN(c2c(Cl)cccc2[N+](=O)[O-])CC1	-	-	-	2.8µM	-	-
CC(C)(C)c1ccc(OCCCCCCN2CCNCC2)cc1	?	.	-	4µM	-	-
Cc1ccc(C)c(N2CCN(C(=O)C3CCCN(Cc4nc(-c5cccc(Cl)c5)oc4C)C3)CC2)c1 (stereo not given)	-	-	-	-	-	.
S=C1SCN(Cc2cccnc2)CN1Cc1cccnc1	?	-	-	3.2µM	-	-
Oc1ccc(-c2nc3ccccc3nc2-c2ccccc2)cc1	-	-	-	4µM	-	-
Cc1ccccc1NC(=O)c1ccc(F)c(S(=O)(=O)N(C)C2CCCCC2)c1	-	-	-	10µM	-	.
COc1ccc(C(=O)N2c3cc4c(cc3C(C)=CC2(C)C)OCO4)cc1	-	-	-	7.9µM	-	-
Cc1ccc(S(=O)(=O)N(C)/N=C2/C(=O)N(CC(=O)O)c3ccccc32)cc1	-	-	-	-	-	-
NC(=S)c1ccc[n+]([C@@H]2O[C@@H](COP(=O)([O-])OP(=O)(O)OC[C@H]3O[C@@H](n4cnc5c(N)ncnc54)[C@H](OP(=O)(O)O)[C@@H]3O)C(O)C2O)c1 (stereo not given in full)	.	-	.	.	26.7µM	.
CCN(CC)C(=O)CC(c1ccc(OC)cc1)c1c(OC)cc(OC)c2c(-c3ccccc3)cc(=O)oc12 (stereo not given)	.	.	.	.	-	.
Cc1c(C)c2c(c(C)c1OC(=O)CCC(=O)OCCO)CC[C@](C)(CCC[C@H](C)CCC[C@H](C)CCCC(C)C)O2	.	.	.	.	.	-
CC(Nc1nc(-c2ccc(F)cc2)cs1)c1nc2cc(C(F)(F)F)ccc2n1CCCO (stereo not given)	-	.	-	7.9µM	-	-
Cc1cc(SCC(=O)NC2CC2)nc2ccccc12	-	-	-	-	-	-
Nc1nc(NCCO)nc(NC2CCCCC2)c1[N+](=O)[O-]	-	-	-	-	-	?
CC1(c2ccccc2)NC(=O)N(CC(=O)Nc2ccc(Cl)c(S(=O)(=O)N3CCCCC3)c2)C1=O (stereo not given)	-	-	-	?	-	-
Cc1ccc(CN2CCNC(=O)C2CC(=O)N(C)C2CCCCC2)cc1 (stereo not given)	-	-	-	-	-	-
CC(C)(C)c1ccc(OCCNC(=S)Nc2ccccc2)cc1	5.6µM	-	-	10µM	-	-
CCOc1ccc(N(C)S(=O)(=O)c2ccc(C)c(C(=O)NCCc3ccc(OC)cc3)c2)cc1	-	-	-	10µM	-	-
O=C(/C=C/c1cccs1)Nc1cccc(NC(=O)/C=C/c2cccs2)n1	?	-	-	4µM	-	-
O=C(C1CCCN(S(=O)(=O)c2ccc(Cl)cc2)C1)N(Cc1cccs1)C1CC1 (stereo not given)	-	-	-	10µM	-	-
CN(Cc1ccco1)c1cc(-c2ccoc2)ncn1	.	32µM	.	.	.	.
COc1ccc(CN2C(=O)CCCC2(C)c2nc3ccccc3[nH]2)cc1 (stereo not given)	-	.	-	-	.	-
O=C(c1cccc([N+](=O)[O-])c1)N1c2nc(-c3ccco3)nn2C2(CCCCC2)[C@@H]2CCCC[C@@H]21	-	-	-	?	-	.
CCOC(=O)N1CCN(Cc2ccc(O)c3ncccc23)CC1	-	?	-	5.01µM	-	-
COC(=O)C1(C(=O)OC)C[C@H](/C=C/c2ccccc2)N(Cc2ccccc2OC)[C@@H]1c1cccs1	-	.	-	10µM	.	.
CCOc1ccccc1NC(=O)c1nnn(-c2ccc3c(c2)OCCO3)c1N	-	-	-	2.5µM	-	-

High-throughput results from PubChem BioAssay.
